High-throughput results deposited in PubChem BioAssay by The Scripps Research Institute Molecular Screening Center.
FXN GAA850 act = increases GAA850 frataxin promoter reporter activity | activation, % at 6 µM | HEK293 lucGAA850 FXN promoter luciferase reporter, 24 h; percent of 10 µM SAHA response | 360,000 compounds, 0.56% hits | AID 540364;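 active = activation above the average of all compounds screened plus 3 SD, cutoff fixed separately per campaign, cut at about 7.5% in these data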;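 also: 0% = DMSO wells and 100% = 10 µM SAHA wells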
hcDAF-12 act = activates DAF-12 receptor from parasite H. contortus; HEK293 hcDAF-12 lit1-tk-luc reporter, luminescence; 0% DMSO, 100% Δ7-dafachronic acid; activation, % at 6.8 µM; 370,000 compounds, 1.4% hits;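 active = activation above the mean of all tested compounds plus 3 SD, cut at about 5.5% in these data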;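 also: 100% = response to 3 µM Δ7-dafachronic acid high control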
DAX1 inh-1 = DAX1 (NR0B1) inhibition, primary screen. HEK293T StAR-luciferase reporter, SF-1/DAX-1 repression relief. inhibition, % at 6.8 µM. 370,000 compounds, 1.1% hits;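 active = inhibition above the mean over all tested compounds plus 3 SD, cut at about 3.6% in these data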;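 also: 0% = DAX-1 cells with DMSO and 100% = cells lacking DAX-1 with DMSO; higher inhibition means more luminescence from relief of DAX-1 repression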
hgDAF12 agonist = agonists of H. glycines DAF-12 nuclear receptor; 370,000 compounds, 1.8% hits; AID 687014; HEK293 GAL4-hgDAF12 UAS-luciferase reporter, agonist luminescence; normalized to butyrate control; activation, % at 6.8 µM;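 active = activation above a cutoff set at the mean of all screened compounds plus 3 SD, cut at about 10% in these data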;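 also: 0% = DMSO wells and 100% = sodium butyrate wells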
ssDAF12 agonist = activates DAF-12 receptor from parasite S. stercoralis | activation, % at 6.8 µM | 370,000 compounds, 1% hits | AID 652126 | HEK293 ssDAF-12/GRIP1 lit1-tk-luc reporter, luminescence; % of 3 µM dafachronic acid response;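 active = activation above the mean over all tested compounds plus 3 SD, cut at about 0.9% in these data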;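 also: 0% = DMSO-only wells and 100% = 3 µM delta7-dafachronic acid wells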
DAX1 inh-2 = inhibits human nuclear receptor DAX1; HEK293 Gal4-DAX1 luciferase reporter, luminescence; inhibition, % at 6.75 µM; 340,000 compounds, 0.99% hits;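 active = inhibition above the mean over all tested compounds plus 3 SD, cut at about 4.2% in these data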;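 also: 0% = DAX1-transfected cells with DMSO and 100% = empty-vector control cells with DMSO; inhibition shows as a rise in luminescence from relieved DAX1 repression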
Target sequence (P51843 207-470 limits assumed): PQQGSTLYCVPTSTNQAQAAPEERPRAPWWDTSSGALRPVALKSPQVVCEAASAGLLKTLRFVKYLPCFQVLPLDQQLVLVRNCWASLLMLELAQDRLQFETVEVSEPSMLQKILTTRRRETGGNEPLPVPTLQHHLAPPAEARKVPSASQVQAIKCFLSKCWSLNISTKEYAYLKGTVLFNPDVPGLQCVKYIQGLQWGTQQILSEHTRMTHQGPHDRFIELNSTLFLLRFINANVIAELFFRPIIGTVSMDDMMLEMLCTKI
* marks the source's active call; other numbers are inactive results. This is a sample that favours compounds with a hit; in the whole collection about 4.5% have one here.

For O=C1CCCCC1Sc1nnc(Nc2ccccc2)s1 (stereo unspecified) the results were FXN GAA850 act 5, hcDAF-12 act 1, DAX1 inh-1 2, hgDAF12 agonist 11*, ssDAF12 agonist -1 and DAX1 inh-2 4.
For CCOc1ccccc1N(C(=O)Nc1cccc(Cl)c1)C1=NC(C)CS1 (stereo unspecified) the results were FXN GAA850 act 2, hcDAF-12 act -3, DAX1 inh-1 -1, hgDAF12 agonist 1, ssDAF12 agonist -2 and DAX1 inh-2 4.5*.
`COC(=O)C1CN(CCc2ccccc2)CCS(=O)(=O)N1Cc1ccc(C)cc1` (stereo unspecified) gave hcDAF-12 act -2, DAX1 inh-1 -1, hgDAF12 agonist 1 and ssDAF12 agonist -1.
Cc1ccc(-c2noc(/C=C/c3ccccc3)n2)cc1 was read as FXN GAA850 act 5, hcDAF-12 act 0, DAX1 inh-1 1, hgDAF12 agonist 2, ssDAF12 agonist -1 and DAX1 inh-2 2.
Screening C/C(=N\NC(=O)c1ccoc1C)c1cccc2ccccc12 returned FXN GAA850 act 3, hcDAF-12 act 3, DAX1 inh-1 1, hgDAF12 agonist 13*, ssDAF12 agonist 0 and DAX1 inh-2 0.
`FC(F)(F)c1nnc2ccc(NCc3cccnc3)nn12` gave FXN GAA850 act 0, hcDAF-12 act -2, DAX1 inh-1 0, hgDAF12 agonist -3, ssDAF12 agonist -1 and DAX1 inh-2 7.9*.
Screening Cc1ccccc1-n1ncc2c1CC(C)(C)CC2NC(=O)CCC1=NNC(=O)CC1 (stereo unspecified) returned FXN GAA850 act -3, hcDAF-12 act 0, DAX1 inh-1 0, hgDAF12 agonist 0, ssDAF12 agonist -1 and DAX1 inh-2 1.
Screening Cn1ccsc1=NC(=O)c1ccc(Cl)c([N+](=O)[O-])c1 returned FXN GAA850 act 4, hcDAF-12 act 1, DAX1 inh-1 0, hgDAF12 agonist -2, ssDAF12 agonist -1 and DAX1 inh-2 1.
Cc1cccc(NC(=O)c2cnn(-c3ccccc3)c2C)c1C was read as FXN GAA850 act 5, hcDAF-12 act 0, DAX1 inh-1 1, hgDAF12 agonist 3, ssDAF12 agonist -1 and DAX1 inh-2 2.
`Fc1ccc(-c2nc3c4ccccc4ccn3c2Cc2ccsc2)cc1` gave hcDAF-12 act 4, DAX1 inh-1 0, hgDAF12 agonist 8 and ssDAF12 agonist 1.1*.
`O=C(NN=C1CCCC1)c1cc(-c2ccccc2)n[nH]1` gave FXN GAA850 act 4, hcDAF-12 act -2, DAX1 inh-1 0, hgDAF12 agonist 2, ssDAF12 agonist -1 and DAX1 inh-2 -1.
`CSc1ccccc1OCc1cc(C(=O)N(C)Cc2nonc2C)no1` gave FXN GAA850 act 5, hcDAF-12 act 2, DAX1 inh-1 4.0*, hgDAF12 agonist 3, ssDAF12 agonist -1 and DAX1 inh-2 2.
For CCN1CCN(C(=O)c2cc3c(=O)n(C)c4ccccc4c3n2C)CC1 the results were FXN GAA850 act -1, hcDAF-12 act 2, DAX1 inh-1 2, hgDAF12 agonist -1, ssDAF12 agonist -1 and DAX1 inh-2 5.8*.
For Cc1nn(-c2ccccc2)cc1/C=N/O the results were FXN GAA850 act -2, hcDAF-12 act -1, DAX1 inh-1 1, hgDAF12 agonist 4, ssDAF12 agonist -1 and DAX1 inh-2 5.2*.
C=CCN1C(=O)[C@@H](CC(=O)NCc2ccc(C)o2)[C@]2(C(=O)OC)CCCCC=C12 was read as hcDAF-12 act 0, DAX1 inh-1 0, hgDAF12 agonist 1 and ssDAF12 agonist -1.
`CN1Cc2nnn(Cc3ccccc3)c2-c2ccccc2S1(=O)=O` gave hcDAF-12 act -2, DAX1 inh-1 -1, hgDAF12 agonist 3 and ssDAF12 agonist -1.
For Cn1c(=O)[nH]c(=O)c2c1nc(SCC(=O)O)n2CCOc1ccccc1 the results were FXN GAA850 act 3, hcDAF-12 act 0, DAX1 inh-1 0, hgDAF12 agonist 2, ssDAF12 agonist 0.9* and DAX1 inh-2 2.
For COc1cc(C(=O)OCC(C)=O)ccc1OCc1c(C)noc1C the results were FXN GAA850 act -5, hcDAF-12 act -2, DAX1 inh-1 -3, hgDAF12 agonist 1, ssDAF12 agonist -1 and DAX1 inh-2 -2.
c1ccc(NN=C2c3ccccc3-c3ccccc32)cc1 was read as FXN GAA850 act 1, hcDAF-12 act 5.7*, DAX1 inh-1 0, hgDAF12 agonist 2, ssDAF12 agonist 1 and DAX1 inh-2 0.
For CC(=O)CC[C@H]1CC[C@]2(CCCN(C(=O)C3CCCCC3)C2)O1 the results were hcDAF-12 act -1, DAX1 inh-1 0, hgDAF12 agonist 0 and ssDAF12 agonist -1.
For COc1ccc(COC(=O)C2=C(C)NC(=O)NC2c2ccc(O)c(OC)c2)cc1 (stereo unspecified) the results were FXN GAA850 act 2, hcDAF-12 act -3, DAX1 inh-1 0, hgDAF12 agonist 1, ssDAF12 agonist -1 and DAX1 inh-2 1.
O=C(CSc1nnc(-c2ccccn2)n1-c1ccc(Cl)cc1)Nc1cccc2ccccc12 was read as hcDAF-12 act -1, DAX1 inh-1 -1, hgDAF12 agonist -1 and ssDAF12 agonist -1.
Screening CC(C)c1ccc(NC2CCCN(C(=O)C3=NN(C)C(=O)CC3)C2)cc1 (stereo unspecified) returned FXN GAA850 act 2, hcDAF-12 act 1, DAX1 inh-1 -1, hgDAF12 agonist 0, ssDAF12 agonist -1 and DAX1 inh-2 1.
`COc1ccccc1N1CCN(C(=O)c2cc3c(C)nn(-c4ccccc4)c3s2)CC1` gave hcDAF-12 act -1, DAX1 inh-1 -2, hgDAF12 agonist -2 and ssDAF12 agonist -2.
Screening O=C(O)/C=C/C(=O)Nc1c(F)cccc1F returned FXN GAA850 act 1, hcDAF-12 act -2, DAX1 inh-1 0, hgDAF12 agonist -1, ssDAF12 agonist -1 and DAX1 inh-2 4.2*.
For Cc1nn(-c2ccccc2)c2sc(C(=O)N3CCN(Cc4ccc(F)cc4)CC3)cc12 the results were hcDAF-12 act 1, DAX1 inh-1 -1, hgDAF12 agonist 1 and ssDAF12 agonist -1.
